{"source": "PubChem BioAssay AID504385", "about": "(National Center for Advancing Translational Sciences (NCATS), 2011)", "note": "The source made the active and inactive calls. The rule behind the calls is not given here.", "data": [{"biological_target": "Lutropin-choriogonadotropic hormone receptor (Homo sapiens) (UniProt P22888)", "sequence (P22888 whole entry, looked up)": "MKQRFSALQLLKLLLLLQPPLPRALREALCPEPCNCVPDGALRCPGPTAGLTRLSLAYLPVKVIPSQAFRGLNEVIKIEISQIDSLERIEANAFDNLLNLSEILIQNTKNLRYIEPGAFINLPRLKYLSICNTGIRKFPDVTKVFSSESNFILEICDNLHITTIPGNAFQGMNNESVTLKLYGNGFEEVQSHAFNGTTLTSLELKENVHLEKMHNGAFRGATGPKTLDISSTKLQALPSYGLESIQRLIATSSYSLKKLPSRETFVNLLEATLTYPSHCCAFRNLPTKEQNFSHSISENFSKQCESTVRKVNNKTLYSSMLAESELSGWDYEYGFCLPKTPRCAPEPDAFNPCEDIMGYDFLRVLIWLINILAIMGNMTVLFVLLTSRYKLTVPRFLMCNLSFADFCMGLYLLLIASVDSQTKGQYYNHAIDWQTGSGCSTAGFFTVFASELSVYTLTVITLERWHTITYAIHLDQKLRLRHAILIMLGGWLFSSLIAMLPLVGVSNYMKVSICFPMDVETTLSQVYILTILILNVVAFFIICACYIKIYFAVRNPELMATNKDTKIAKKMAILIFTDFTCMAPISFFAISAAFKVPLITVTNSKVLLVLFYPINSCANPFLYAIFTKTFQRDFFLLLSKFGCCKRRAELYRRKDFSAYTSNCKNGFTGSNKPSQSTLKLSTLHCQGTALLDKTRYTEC", "test": "Counterscreen for antagonists of the thyroid stimulating hormone receptor: ELISA activity in a Luteinizing Hormone Receptor cell line", "details": "HEK293 LHR cells, LH-induced cAMP ELISA", "source_text": "TSH is an alpha/beta heterodimeric glycoprotein hormone secreted from the anterior pituitary gland which belongs to the glycoprotein hormone family. The actions of TSH are mediated by a seven-transmembrane receptor, which upon TSH binding couples preferentially to the G-alpha (s) protein (Gs), resulting in activation of adenylate cyclase and increase in cyclic adenosine 3', 5' monophosphate (cAMP). The TSH receptor (THSR) is mainly expressed in thyroid follicular cells and regulates their growth and function. This cell based assay was conducted on a TSHR transfected HEK 293 cell line, measuring cAMP stimulation using antibody-based Homogeneous Time Resolved Fluorescence (HTRF). Our goal is to identify small molecules that will inhibit (antagonize) the thyroid-stimulating hormone receptor (TSHR), a member of the 7 transmembrane-spanning receptor (7TMR) family of cell surface receptors. TSHR-mediated hyperthyroidism is important in thyroid pathology. The development of small molecule antagonists of TSHR may lead to therapeutic approaches for TSHR-mediated hyperthyroidism caused by constitutively activating mutations or stimulating auto-antibodies associated with Graves' disease. Graves' disease is the leading cause of hyperthyroidism and is caused by autoantibodies that stimulate TSHR (TsAbs) causing thyroid growth and unregulated overproduction of thyroid hormones and existing treatments have liabilities (agranulocytosis). In addition, TSHRs are known to be expressed in multiple extrathyroidal tissues including bone, brain, kidney, testis, fat and cells of the immune system but the role of the TSHR in these tissues is not clear. Therefore, TSHR antagonists/inverse agonists could be used as probes of extrathyroidal TSHR function. Finally, TSHR inverse agonists, which are a subclass of antagonists that inhibit agonist-independent (or basal or constitutive) TSHR signaling, could be used to inhibit TSH-independent signaling in patients with recurrent or metastatic thyroid cancer who are receiving thyroid hormone to suppress TSH. In order to confirm specificity of the compounds to the TSHR, a confirmatory assay was conducted on a similar family member, the Luteinizing Hormone Receptor, transfected into a HEK 293 cell line, using an orthogonal detection technology to measure cAMP stimulation: an ELISA based cAMP competition assay using cAMP-Screen Direct System (Applied Biosystems, Foster City, CA)/\nTransiently transfected HEK-EM 293 cells or cells stably expressing LHR were seeded into 96-well plates at a density of 7 x10^4 cells per well in DMEM containing 10% FBS. Cells were cultured for 24 h before incubation for 20 min in HBSS/10 mM HEPES (pH 7.4). To determine the effect of the compound on LH induced LHR activity, cells were incubated for 20 min with the compound in HBSS/HEPES without IBMX and subsequently for 40 min with bovine LH (Sigma) and the compound in HBSS/HEPES supplemented with 1 mM IBMX at 37 C. The levels of cAMP in cells incubated in HBSS/HEPES without IBMX were subtracted in all experiments. After aspiration of the incubation medium, cells were lysed using lysis buffer of the cAMP-Screen Direct system (Applied Biosystems, Foster City, CA). The cAMP content of the cell lysate was determined using the method described in the manufacturer's protocol. The chemiluminescence signal was measured in a VICTOR3 V 1420 multilabel counter (PerkinElmer, Norwalk, CT). The potency (IC50) of the ligands were obtained from dose-response curves by data analysis with GraphPad Prism 4 for Windows.", "values": [{"smiles": "Cc1cccc(C)c1OCc1cccc(C2Nc3ccccc3C(=O)N2Cc2ccco2)c1", "note": "(configuration not stated)", "outcome": "inactive"}, {"smiles": "COc1ccc(C2Nc3ccccc3C(=O)N2Cc2cccnc2)cc1COc1c(C)cccc1C", "note": "(configuration not stated)", "outcome": "inactive"}, {"smiles": "COc1ccc(C2Nc3ccccc3C(=O)N2Cc2ccco2)cc1COc1c(C)cccc1C", "note": "(configuration not stated)", "IC50": "480 nM (active)"}, {"smiles": "COc1ccc(C2Nc3ccccc3C(=O)N2Cc2ccco2)cc1CSc1c(C)cccc1C", "note": "(configuration not stated)", "outcome": "inactive"}, {"smiles": "COc1ccc(C2Nc3ccccc3C(=O)N2Cc2ccc(C)o2)cc1COc1c(C)cccc1C", "note": "(configuration not stated)", "outcome": "inactive"}, {"smiles": "COc1ccc(C2Nc3ccccc3C(=O)N2Cc2ccco2)cc1COc1c(C)cc(NC(C)=O)cc1C", "note": "(configuration not stated)", "outcome": "inactive"}, {"smiles": "CCc1cccc(CC)c1OCc1cc(C2Nc3ccccc3C(=O)N2Cc2ccco2)ccc1OC", "note": "(configuration not stated)", "outcome": "inactive"}]}]}
